Where “and” joins values, the source holds several entries; their conditions need not be identical. Equal values may be shown once. This is part of a sample that, as a whole, favours compounds with a hit. Of some 79,000 tested, about 15% had one in any assay. Some structures have more than one record in an assay (separate samples or runs), and their calls can disagree. Calls of active or inactive are those of the source. No stated cut-off is given here; in the data, active means growth inhibition above about 70%; inactive means the rest.
Assay: NCI Yeast Anticancer Drug Screen. Data for the sgs1 strain (AID 173);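 further: 0% = growth of vehicle-only control cultures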
Details: S. cerevisiae sgs1 mutant, stronger effect = higher value
Procedure: Growth inhibition of yeast strains with defined genetic alterations is measured as a screen for potential anti-cancer activity. Selected strains with alterations in DNA damage repair or cell cycle control were exposed to compounds and growth inhibition was measured relative to vehicle treated controls. The strain used in this assay is sgs1

| SMILES | growth inhibition (at 1.2 µM) | growth inhibition (at 3.7 µM) | growth inhibition (at 11.0 µM) | growth inhibition (at 33.0 µM) | growth inhibition (at 100.0 µM) |
| --- | --- | --- | --- | --- | --- |
| Cc1nc2ccc(Br)cc2c(=O)n1-c1ccc(NC2OCC(O)C(O)C2O)cc1 (stereo not given) | 6% (inactive) | 12% (inactive) | 25% (inactive) | 61% (inactive) | 89% (active) |
| COc1ccc2nc3cccc([N+](=O)[O-])c3c(NCCCO)c2c1 | 93% (active) | 95% (active) | 97% (active) | 98% (active) | 97% (active) |
| COc1ccc(C(=O)OCCc2ccccc2)cc1 | -15% (inactive) | 7% (inactive) | -18% (inactive) | -2% (inactive) | -4% (inactive) |
| Cc1ccc(S(=O)(=O)N/N=C/c2c(O)ccc3ccccc23)cc1 | 26% (inactive) | 42% (inactive) | 76% (active) | 80% (active) | 87% (active) |
| COc1ccc2[nH]c3c(C)c4cc[n+](C)cc4c(C)c3c2c1 | 18% (inactive) and 25% (inactive) | 32% (inactive) and 39% (inactive) | 51% (inactive) and 42% (inactive) | 42% (inactive) and 52% (inactive) | 50% (inactive) and 82% (active) |
| CCCC(=O)OC(OC(=O)CCC)c1ccc([N+](=O)[O-])o1 | -1% (inactive) | 1% (inactive) | 7% (inactive) | 21% (inactive) | 61% (inactive) |
| CCCCCCCCCCCCCCCCCN | -46% (inactive) | -3% (inactive) | 58% (inactive) | 97% (active) | 96% (active) |
| c1ccc(N/N=C2\CC(c3ccccc3)Oc3ccccc32)cc1 (stereo not given) | -1% (inactive) | 0% (inactive) | 5% (inactive) | 18% (inactive) | 24% (inactive) |
